Each structure is given as a SMILES string. Activity calls are given as the source filed them. The calls were made as follows: active = hit-call score of the fitted dose curve at least 0.9, where 1 is the maximum; inactive = score below 0.9.

From PubChem BioAssay (EPA / NIEHS) come the findings set out here.

Read-out in test [1]: Urokinase-type plasminogen activator receptor (uPAR), PLAUR (gene 5329)
Nature of the test: BSK_4H_uPAR: BioMAP Diversity Plus: 4H Assay for Urokinase-type plasminogen activator receptor (uPAR) Biomarker Activity (AID 2283030). Particulars: primary human endothelial cells (HUVEC); actives raise or lower the signal. An outline of the steps: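 Human umbilical vein endothelial cells in the 4H system, 24 h after chemical dosing. Cell-surface uPAR measured by ELISA, fitted in both directions versus DMSO; cytotoxicity checked by SRB total protein in parallel cultures.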

Read-out in test [2]: Vascular endothelial growth factor receptor 2 (Homo sapiens) (UniProt P35968)
Nature of the test: BSK_4H_VEGFRII: BioMAP Diversity Plus: 4H Assay for Vascular endothelial growth factor receptor 2 (VEGFR2) Biomarker Activity (AID 2283031).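 As to AC50: cell-surface VEGFR2 protein level quantified by ELISA.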 Particulars: primary human endothelial cells (HUVEC); actives raise or lower the signal. An outline of the steps: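 Primary human umbilical vein endothelial cells (4H system), 24 h exposure; cell-surface VEGFR2 measured by ELISA. Bidirectional fitting versus DMSO; cytotoxicity checked in parallel by SRB total-protein staining.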

Read-out in test [3]: Human Leukocyte Antigen - DR isotype (HLADR), HLA-DRA (gene 3122)
Kind of test: BSK_BE3C_HLADR: BioMAP Diversity Plus: BE3C Assay for Human Leukocyte Antigen - DR isotype (HLADR) Biomarker Activity (AID 2283032). The following applies: primary human bronchial epithelial cells; actives raise or lower the signal. The method in brief: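 Human primary bronchial epithelial cells (BE3C system) exposed to compound for 24 hours; cell-surface HLA-DR measured by ELISA, fitted bidirectionally relative to DMSO. Total protein by SRB in parallel cultures tracked cytotoxicity.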

Read-out in test [4]: Vascular cell adhesion molecule 1 (VCAM1), VCAM1 (gene 7412)
Kind of test: BSK_4H_VCAM1: BioMAP Diversity Plus: 4H Assay for Vascular cell adhesion molecule 1 (VCAM1) Biomarker Activity (AID 2283033). The following applies: primary human endothelial cells (HUVEC); actives raise or lower the signal. An outline of the steps:
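Primary human umbilical vein endothelial cells, 4H stimulation system, treated for 24 h; cell-surface VCAM-1 quantified by ELISA. Bidirectional fitting against DMSO; cytotoxicity tracked by SRB total-protein staining in parallel cultures.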

Read-out in test [5]: Interferon-gamma inducible Protein 10 (IP10), CXCL10 (gene 3627)
Nature of the test: BSK_BE3C_IP10: BioMAP Diversity Plus: BE3C Assay for Interferon-gamma inducible Protein 10 (IP10) Biomarker Activity (AID 2283034). Particulars: primary human bronchial epithelial cells; actives raise or lower the signal. The method in brief: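 Primary human bronchial epithelial cells, with IP-10 measured by ELISA 24 hours after chemical dosing. Bidirectional fit against DMSO; cytotoxicity checked by SRB total protein staining in parallel cultures.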

Read-out in test [6]: Transforming growth factor beta 1 (TGFb1), TGFB1 (gene 7040)
Kind of test: BSK_BE3C_TGFb1: BioMAP Diversity Plus: BE3C Assay for Transforming growth factor beta 1 (TGFb1) Biomarker Activity (AID 2283036). The following applies: primary human bronchial epithelial cells; actives raise or lower the signal. An outline of the steps: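 Primary human bronchial epithelial cells dosed with chemical; TGF-b1 measured by ELISA 24 h after dosing. Bidirectional curve fitting against DMSO negative control; SRB total-protein staining in parallel cultures gauged cytotoxicity.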

Read-out in test [7]: Plasminogen activator inhibitor-1 (PAI1), SERPINE1 (gene 5054)
Kind of test: BSK_BE3C_PAI1: BioMAP Diversity Plus: BE3C Assay for Plasminogen activator inhibitor-1 (PAI1) Biomarker Activity (AID 2283037). Particulars: primary human bronchial epithelial cells; actives raise or lower the signal. The method in brief: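 Primary human bronchial epithelial cells (BE3C system) exposed 24 h; PAI-1 quantified by ELISA. Parallel sulforhodamine B staining of total protein flags cytotoxicity. Bidirectional fit versus DMSO.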

Read-out in test [8]: urokinase plasminogen activator (uPA), PLAU (gene 5328)
Kind of test: BSK_BE3C_uPA: BioMAP Diversity Plus: BE3C Assay for urokinase plasminogen activator (uPA) Biomarker Activity (AID 2283038).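 As to outcome: uPA protein level quantified by ELISA in cell cultures; uPA read one day after compound addition.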 The following applies: primary human bronchial epithelial cells; actives raise or lower the signal. An outline of the steps:
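Primary human bronchial epithelial cells, uPA measured by ELISA 24 h after dosing. Bidirectional change relative to DMSO; cytotoxicity checked in parallel cultures by sulforhodamine B total-protein staining.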

Read-out in test [9]: Urokinase-type plasminogen activator receptor (uPAR), PLAUR (gene 5329)
Kind of test: BSK_BE3C_uPAR: BioMAP Diversity Plus: BE3C Assay for Urokinase-type plasminogen activator receptor (uPAR) Biomarker Activity (AID 2283039).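 As to outcome: cells exposed to compound for one day before measurement.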 Particulars: primary human bronchial epithelial cells; actives raise or lower the signal. The method in brief:
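Primary human bronchial epithelial cells dosed for 24 h; uPAR quantified by ELISA with bidirectional fitting against DMSO. Overt cytotoxicity assessed in parallel cultures by SRB total-protein staining (0.1% SRB, 560 nm).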

Read-out in test [10]: Interleukin-6 (IL6), IL6 (gene 3569)
Nature of the test: BSK_CASM3C_IL6: BioMAP Diversity Plus: CASM3C Assay for Interleukin-6 (IL6) Biomarker Activity for (AID 2283040). The following applies: primary human coronary artery smooth muscle cells; actives raise or lower the signal.

Read-out in test [11]: Tissue plasminogen activator (tPA), PLAT (gene 5327)
Kind of test: BSK_BE3C_tPA: BioMAP Diversity Plus: BE3C Assay for Tissue plasminogen activator (tPA) Biomarker Activity (AID 2283041).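 As to outcome: tPA level quantified by ELISA one day after compound addition.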 Particulars: primary human bronchial epithelial cells; actives raise or lower the signal. An outline of the steps:
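Primary human bronchial epithelial cells in the BE3C system, exposed to compound for 24 h. tPA was quantified by ELISA; DMSO served as baseline, with gain or loss of signal fitted. Cytotoxicity checked in parallel cultures by SRB total-protein staining.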

Read-out in test [12]: Interleukin-8 (IL8), CXCL8 (gene 3576)
Kind of test: BSK_CASM3C_IL8: BioMAP Diversity Plus: CASM3C Assay for Interleukin-8 (IL8) Biomarker Activity (AID 2283042).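 Also: IL-8 protein level quantified by ELISA.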 The following applies: primary human coronary artery smooth muscle cells; actives raise or lower the signal.

Read-out in test [13]: Human Leukocyte Antigen - DR isotype (HLADR), HLA-DRA (gene 3122)
Nature of the test: BSK_CASM3C_HLADR: BioMAP Diversity Plus: CASM3C Assay for Human Leukocyte Antigen - DR isotype (HLADR) Biomarker Activity (AID 2283043).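 Also: cell-surface HLA-DR protein level quantified by ELISA.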 The following applies: primary human coronary artery smooth muscle cells; actives raise or lower the signal.

Read-out in test [14]: Macrophage colony-stimulating factor (MCSF), CSF1 (gene 1435)
Nature of the test: BSK_CASM3C_MCSF: BioMAP Diversity Plus: CASM3C Assay for Macrophage colony-stimulating factor (MCSF) Biomarker Activity (AID 2283044).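 Also: M-CSF protein amount quantified by ELISA after 24 h exposure.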 The following applies: primary human coronary artery smooth muscle cells; actives raise or lower the signal.

Read-out in test [15]: Low-density lipoprotein receptor (LDLR), LDLR (gene 3949)
Nature of the test: BSK_CASM3C_LDLR: BioMAP Diversity Plus: CASM3C Assay for Low-density lipoprotein receptor (LDLR) Biomarker Activity (AID 2283045).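 Also: LDLR protein level on the cell surface quantified by ELISA.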 The following applies: primary human coronary artery smooth muscle cells; actives raise or lower the signal.

Read-out in test [16]: Monocyte Chemoattractant Protein-1 (MCP1), CCL2 (gene 6347)
Kind of test: BSK_CASM3C_MCP1: BioMAP Diversity Plus: CASM3C Assay for Monocyte Chemoattractant Protein-1 (MCP1) Biomarker Activity (AID 2283046).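 Also: MCP-1 level quantified by ELISA 24 h after dosing.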 The following applies: primary human coronary artery smooth muscle cells; actives raise or lower the signal.

Test [17] can be described thus: BSK_CASM3C_Proliferation: Cell Proliferation Assessment in the BioMAP Diversity Plus: CASM3C Assay (AID 2283047).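 Also: sulforhodamine B total protein stain as relative cell number at 560 nm; sub-confluent cells exposed 48 h before staining; fitted both ways against DMSO so gain or loss of cell number.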 The following applies: primary human coronary artery smooth muscle cells.
Read-out in test [18]: Monokine induced gamma interferon (MIG), CXCL9 (gene 4283)
Nature of the test: BSK_CASM3C_MIG: BioMAP Diversity Plus: CASM3C Assay for Monokine induced gamma interferon (MIG) Biomarker Activity (AID 2283048).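 Also: MIG protein level measured by ELISA.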 Particulars: primary human coronary artery smooth muscle cells; actives raise or lower the signal.

Read-out in test [19]: serum amyloid A (SAA), SAA1 (gene 6288)
Nature of the test: BSK_CASM3C_SAA: BioMAP Diversity Plus: CASM3C Assay for serum amyloid A (SAA) Biomarker Activity (AID 2283049).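 Also: SAA protein level quantified by ELISA.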 The following applies: primary human coronary artery smooth muscle cells; actives raise or lower the signal.

Read-out in test [20]: Monokine induced gamma interferon (MIG), CXCL9 (gene 4283)
Nature of the test: BSK_BE3C_MIG: BioMAP Diversity Plus: BE3C Assay for Monokine induced gamma interferon (MIG) Biomarker Activity (AID 2283035). The following applies: primary human bronchial epithelial cells; actives raise or lower the signal. The method in brief:
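MIG level was determined by ELISA after 24 h chemical treatment of primary human bronchial epithelial cells. Values were fitted bidirectionally with DMSO as the negative control and activity baseline.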

Broadly, the AC50 is the midpoint of the concentration-response curve, whichever way the signal moves. Turning to `CCc1nn(C)c(C(=O)NCc2ccc(C(C)(C)C)cc2)c1Cl`, the AC50 in test [1] is 33 µM (active); in test [3], 18.3 µM (active); in test [4], 6.81 µM (active); in [5], 25.7 µM (active); in test [7], 31.9 µM (active); in test [8], 30.6 µM (active). For the same molecule, the concentration at half-maximal activity (AC50) in test [9] was 27.3 µM (active); in [11] it was 20 µM (active); in [17], 14.4 µM (active). Besides, the result in test [2], in test [6], in test [10], in test [12], in [13] and in test [14] was inactive. Also, the result in [15], in test [16], in test [18] and in test [19] was inactive.

Consider `COC(=O)c1ccccc1C(=O)OC`, for which the result in test [1], in test [2], in test [3], in [4], in test [5] and in [20] was inactive. Further, the result in test [6], in [7], in [8], in test [9], in test [10] and in [11] was inactive. Further, the outcome in test [12], in test [13], in test [14], in test [15], in [16] and in test [17] was inactive. The outcome in [18] and in test [19] was inactive.

As to `Oc1ccccc1-c1ccccc1`, the outcome in [1], in [2], in [3], in test [4], in [5] and in [20] was inactive. Besides, the outcome in test [6], in test [7], in [8], in test [9], in test [10] and in [11] was inactive. The result in [12], in test [13], in test [14], in test [15], in test [16] and in test [17] was inactive. For the same molecule, the outcome in test [18] and in [19] was inactive.

In the case of `CNC(=O)ON=CC(C)(C)SC`, the result in test [1], in [2], in test [3], in test [4], in test [5] and in [20] was inactive. In addition, the result in test [6], in test [7], in test [8], in [9], in [10] and in [11] was inactive. For the same molecule, the outcome in test [12], in test [13], in test [14], in [15], in [16] and in test [17] was inactive. Moreover, the result in test [18] was inactive. In addition, the AC50 in test [19] is 1.35 µM (active).

For `CCNc1nc(Cl)nc(NC(C)C)n1`, the outcome in test [1], in test [2], in test [3], in [4], in [5] and in [6] was inactive. Also, the result in [7], in test [8], in test [9], in test [10], in [11] and in test [12] was inactive. The result in test [13], in test [14], in [15], in test [16], in test [17] and in test [18] was inactive. For the same molecule, the result in test [19] was inactive.

Regarding `CS/C(C)=N/OC(=O)N(C)SN(C)C(=O)O/N=C(\C)SC`, the AC50 in [1] is 26.8 µM (active); in test [2], 28.7 µM (active); in test [3], 30.1 µM (active); in test [4], 31.1 µM (active); in [5], 25.9 µM (active); in test [10] it was 35 µM (active). Besides, the AC50 was 32.1 µM (active) in test [12]; 28.9 µM (active) in test [14]; 34.7 µM (active) in test [16]; 6.19 µM (active) in [17]; 35 µM (active) in test [18]; 20 µM (active) in test [19]. Moreover, the result in [6], in test [7], in [8], in test [9], in test [11] and in test [13] was inactive. The outcome in [15] was inactive.
